The structures appear in SMILES notation. The source made the active and inactive calls. Unless noted, no rule for the calls is given here.

Assay [1] deals with Wnt5a (protein binding on small-molecule microarray). Kind of assay: Wnt5a binders on small-molecule microarray, primary screen, biophysical, 635/667 nm fluorescence (AID 1142).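 Also: fluorescence read at 667 nm with signal to noise per printed feature.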 The following applies: 635 nm fluorescence, higher = more signal.
A short description of assay [2]: cell viability in Huh7 cells, primary screen, cytotoxicity control for HCV replication inhibitor project, CellTiter-Glo luminescence, basal, 48 h (AID 1143).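 Also: Huh7 hepatoma cells carrying a hepatitis C replication reporter with no stimulus; test concentration not given here.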 The following applies: Huh7 HCV replicon, higher = more signal, called active from +8 up or from −8 down.
Assay [3] in a line: P. aeruginosa biofilm formation inhibitors, primary screen, PAO1 strain, BacTiter-Glo luminescence, LB-PBS (AID 1144). The following applies: 12 h, higher = more signal.
A short description of assay [4]: CREB reporter modulators without forskolin, primary screen, cell-based, PC12, CRE-LacZ reporter, unstimulated (AID 1145). The conditions noted are these: no forskolin, luminescence, 4.5 h, higher = more signal, called active from +8 up or from −8 down.
Assay [5] can be described thus: CREB reporter modulators under forskolin, primary screen, cell-based, PC12, CRE-LacZ reporter, forskolin-stimulated (AID 1146).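 Also: PC12 cells with 6xCRE LacZ reporter stimulated by forskolin 10 µM; beta-galactosidase reporter signal reflecting CREB driven transcription.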 The conditions noted are these: luminescence, 4.5 h, higher = more signal, called active from +8 up or from −8 down.
Assay [6] has as its target Streptavidin (Streptomyces avidinii) (UniProt P22629). Kind of assay: streptavidin binders on small-molecule microarray, primary screen, artefact control for SMM compound annotation, biophysical, 635/667 nm fluorescence (AID 1147).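 Also: signal reflects streptavidin binding to arrayed compounds as a control protein.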 The conditions noted are these: streptavidin binding, higher = more signal.
Assay [7] can be described thus: small-molecule binders of probe aInhba, primary screen, biochemical, small-molecule microarray, 635/667 nm fluorescence (AID 1148).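 Also: score merges 667nm spot fluorescence with signal-to-noise for antibody binding to printed compounds.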 The following applies: higher = more signal.
For assay [8], the target named is Torsin-1A (Homo sapiens) (UniProt O14656). In words: torsin A binders from cell lysate, primary screen, small-molecule microarray, wild-type, 635/667 nm (AID 1149). The conditions noted are these: COS7 hTOR1A-WT lysate, 635 nm fluorescence, higher = more signal.
Assay [9] has the same target. Kind of assay: small-molecule binders of mutant TOR1A in lysate, primary screen, cell lysate, small-molecule microarray, COS7 lysate, 635/667 nm fluorescence (AID 1150).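 Also: score pools 667 nm emission and signal to noise measuring lysate protein binding.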 The following applies: COS7 hTOR1A mutant lysate, 635 nm fluorescence, higher = more signal.
Assay [10] relates to Sonic hedgehog protein (Shh). Kind of assay: small-molecule binders of Shh protein, primary screen, biochemical, small-molecule microarray, 635/667 nm fluorescence (AID 1151).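 Also: Shh protein binding to compounds spotted on small-molecule microarray slides; score combines spot fluorescence intensity with signal-to-noise across triplicate slides.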 The following applies: small-molecule microarray binding, 635 nm fluorescence; higher = more signal.
Assay [11] in a line: E. coli DRC41 culture turbidity changes, primary screen, E. coli filamentation inducer project, strain DRC41, OD650, 48 h (AID 1152).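 Also: E. coli MC1000 strain DRC41 lacking acrAB efflux pump and sulA.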 The conditions noted are these: E. coli DRC41 (acrAB sulA), higher = more signal, called active from +8 up or from −8 down.
The nature of assay [12]: small-molecule binders of probe aLefty1, primary screen, biochemical, small-molecule microarray, 635/667 nm fluorescence (AID 1153).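 Also: score merges spot fluorescence with signal-to-noise ratio from the scanned slide images.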 The conditions noted are these: higher = more signal.
Assay [13] in a line: PSAC antagonists in infected red cells, primary screen, cell-based, P. falciparum Indochina, OD700, 1 h (AID 1154). The following applies: P. falciparum Indochina infected RBC osmotic lysis, higher = more signal, called active from +8 up or from −8 down.
A short description of assay [14]: PSAC antagonists in infected red cells, primary screen, cell-based, P. falciparum Indochina, OD700, 2 h (AID 1155).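 Also: lysis reports solute entry through the parasite surface anion channel PSAC; channel blockers reduce lysis of infected cells.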 The conditions noted are these: P. falciparum Indochina infected erythrocytes, osmotic lysis OD700; higher = more signal, called active from +8 up or from −8 down.
A short description of assay [15]: osmotic lysis modulators in infected erythrocytes, primary screen, PSAC antagonist project, cell-based, P. falciparum Indochina, OD700, 3 h (AID 1156). The following applies: higher = more signal, called active from +8 up or from −8 down.
Assay [16] can be described thus: PSAC antagonists in infected red cells, primary screen, cell-based, P. falciparum Indochina, OD700, 18 h (AID 1157). The conditions noted are these: P. falciparum Indochina infected erythrocytes, osmotic lysis OD700, 18 h; higher = more signal, called active from +8 up or from −8 down.
Assay [17] is described as follows: modulators of S6 phosphorylation in cells, primary screen, cell-based, A549, cytoblot, luminescence, serum-stimulated (AID 1158).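 Also: serum-stimulated A549 lung adenocarcinoma cells; signal is phosphorylated S6 detected by cytoblot immunostaining with HRP secondary.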 The conditions noted are these: A549 phospho-S6 cytoblot, 5 h, higher = more signal.
For assay [18], the target named is NADPH oxidase 2 (Homo sapiens) (UniProt P04839). Kind of assay: NOX2-dependent H2O2 signal modulators, primary screen, NOX inhibitor project, cell-based, HEK293-NOX2, PMA-stimulated, Amplex Red fluorescence (AID 1159). Also: test concentration not given here. The following applies: 45 min, higher = more signal, called active from +8 up or from −8 down.
Assay [19] has as its target NADPH oxidase 4 (Homo sapiens) (UniProt Q9NPH5). Kind of assay: NOX4-dependent H2O2 signal modulators, primary screen, NOX inhibitor project, cell-based, HEK293-NOX4, tetracycline-induced, Amplex Red fluorescence (AID 1160). The following applies: 45 min, higher = more signal, called active from +8 up or from −8 down.
Assay [20] has as its target NADPH oxidase 5 (Homo sapiens) (UniProt Q96PH1). In words: NOX5-dependent H2O2 signal modulators, primary screen, NOX inhibitor project, cell-based, HEK293-NOX5, Amplex Red fluorescence (AID 1161). The conditions noted are these: HEK293-NOX5, ionomycin, 45 min, higher = more signal.

Sequence of Torsin-1A (Homo sapiens) (O14656 whole entry, looked up): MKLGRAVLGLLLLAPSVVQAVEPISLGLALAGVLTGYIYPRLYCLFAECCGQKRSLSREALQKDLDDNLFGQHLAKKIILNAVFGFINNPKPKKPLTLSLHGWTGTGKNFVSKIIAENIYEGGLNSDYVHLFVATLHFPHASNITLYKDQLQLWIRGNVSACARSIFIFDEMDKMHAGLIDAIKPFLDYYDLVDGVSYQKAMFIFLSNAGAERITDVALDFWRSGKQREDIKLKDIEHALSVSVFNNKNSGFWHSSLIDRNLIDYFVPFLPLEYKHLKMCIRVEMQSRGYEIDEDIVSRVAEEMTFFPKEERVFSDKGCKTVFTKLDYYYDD
Sequence of NADPH oxidase 4 (Homo sapiens) (Q9NPH5 whole entry, looked up): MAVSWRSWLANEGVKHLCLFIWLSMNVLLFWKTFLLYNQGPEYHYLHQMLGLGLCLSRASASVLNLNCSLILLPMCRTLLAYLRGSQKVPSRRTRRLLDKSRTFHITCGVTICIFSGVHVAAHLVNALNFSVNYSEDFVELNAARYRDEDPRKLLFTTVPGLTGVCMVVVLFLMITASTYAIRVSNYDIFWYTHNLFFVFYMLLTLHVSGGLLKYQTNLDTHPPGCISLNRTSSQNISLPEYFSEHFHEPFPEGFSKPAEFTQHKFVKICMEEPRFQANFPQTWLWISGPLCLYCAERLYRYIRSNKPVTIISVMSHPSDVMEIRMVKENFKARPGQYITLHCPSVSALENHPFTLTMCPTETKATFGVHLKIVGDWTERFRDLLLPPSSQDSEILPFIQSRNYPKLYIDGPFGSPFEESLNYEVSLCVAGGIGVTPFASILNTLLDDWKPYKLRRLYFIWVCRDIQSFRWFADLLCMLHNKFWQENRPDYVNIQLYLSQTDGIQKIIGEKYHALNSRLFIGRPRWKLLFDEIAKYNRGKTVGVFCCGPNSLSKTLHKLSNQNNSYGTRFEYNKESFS
Sequence of Streptavidin (Streptomyces avidinii) (P22629 whole entry, looked up): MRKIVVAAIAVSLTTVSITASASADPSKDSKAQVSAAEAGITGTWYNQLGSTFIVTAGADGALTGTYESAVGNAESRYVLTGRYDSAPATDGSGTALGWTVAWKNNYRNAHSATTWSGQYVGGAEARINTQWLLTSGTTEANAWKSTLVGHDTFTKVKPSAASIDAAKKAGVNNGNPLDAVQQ
Sequence of NADPH oxidase 2 (Homo sapiens) (P04839 whole entry, looked up): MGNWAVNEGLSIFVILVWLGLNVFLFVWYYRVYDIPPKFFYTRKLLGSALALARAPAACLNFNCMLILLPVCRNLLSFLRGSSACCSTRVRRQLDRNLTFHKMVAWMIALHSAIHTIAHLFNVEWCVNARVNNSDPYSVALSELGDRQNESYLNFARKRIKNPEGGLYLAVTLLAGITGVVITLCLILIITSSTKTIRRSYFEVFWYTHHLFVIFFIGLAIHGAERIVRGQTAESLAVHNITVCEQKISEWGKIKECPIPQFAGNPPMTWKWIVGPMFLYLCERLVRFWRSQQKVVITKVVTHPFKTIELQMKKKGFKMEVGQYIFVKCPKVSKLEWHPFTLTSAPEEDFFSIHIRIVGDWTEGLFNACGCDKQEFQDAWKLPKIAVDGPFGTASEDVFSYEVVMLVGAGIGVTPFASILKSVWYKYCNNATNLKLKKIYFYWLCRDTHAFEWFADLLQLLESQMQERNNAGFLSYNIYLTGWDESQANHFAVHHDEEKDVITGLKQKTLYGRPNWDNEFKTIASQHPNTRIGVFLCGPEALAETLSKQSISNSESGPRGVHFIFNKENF
Sequence of NADPH oxidase 5 (Homo sapiens) (Q96PH1 whole entry, looked up): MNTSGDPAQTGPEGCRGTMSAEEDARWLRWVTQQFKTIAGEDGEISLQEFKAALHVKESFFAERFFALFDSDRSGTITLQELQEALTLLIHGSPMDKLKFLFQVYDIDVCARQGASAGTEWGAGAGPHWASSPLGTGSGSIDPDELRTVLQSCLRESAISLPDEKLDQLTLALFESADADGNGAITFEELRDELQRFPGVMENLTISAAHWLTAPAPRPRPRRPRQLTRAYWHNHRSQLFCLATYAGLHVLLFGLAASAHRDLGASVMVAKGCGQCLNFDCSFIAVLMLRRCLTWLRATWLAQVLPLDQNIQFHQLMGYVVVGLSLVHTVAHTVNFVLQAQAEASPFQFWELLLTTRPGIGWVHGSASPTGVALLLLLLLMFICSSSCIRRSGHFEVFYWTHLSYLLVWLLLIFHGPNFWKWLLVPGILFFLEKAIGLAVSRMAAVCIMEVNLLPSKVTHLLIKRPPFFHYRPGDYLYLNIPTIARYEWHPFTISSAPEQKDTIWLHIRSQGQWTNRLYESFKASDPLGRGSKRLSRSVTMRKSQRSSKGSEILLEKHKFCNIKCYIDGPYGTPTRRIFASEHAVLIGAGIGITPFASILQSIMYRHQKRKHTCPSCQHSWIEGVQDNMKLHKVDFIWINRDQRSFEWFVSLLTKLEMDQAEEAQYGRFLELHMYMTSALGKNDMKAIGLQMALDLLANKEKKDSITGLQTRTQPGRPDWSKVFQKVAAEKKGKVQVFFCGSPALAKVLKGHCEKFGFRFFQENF

Consider `[N-]=[N+]=NCc1ccccc1[C@H]1OC(c2ccc(OCCCO)cc2)=N[C@@]1(CCS(=O)(=O)c1ccccc1)C(=O)O`, for which the composite z-score was -0.0632 in assay [1]; 0.729 in [6]; -0.13 in [7]; -0.359 with Torsin-1A (Homo sapiens) [8]; 0.622 with Torsin-1A (Homo sapiens) [9]; -1.37 in [10]. Besides, the composite z-score in assay [12] came to 0.328. Further, the z-score in assay [2] was -0.0569 (inactive); in assay [3], 0.637 (inactive); in assay [4] it was -0.435 (inactive); in [5], -0.427 (inactive); in assay [11], -0.123 (inactive); in assay [13], 20.5 (active). For the same molecule, the z-score in [14] is 6 (inactive); in assay [15], 0.471 (inactive); in [16], 1.06 (inactive); in assay [17], -0.497; in [18], 1.09 (inactive); in [19] it was 1.09 (inactive). For the same molecule, in [20], the z-score turned out to be 2.1.

For the molecule `CC[C@H]1C2=C3C(CC[C@H]4C(OCc5ccc(F)cc5C(F)(F)F)OC[C@](C)([C@@H]34)N(C(=O)OC(C)(C)C)C2)C(COC(C)=O)C1COC(C)=O` (stereo not given in full), the composite z-score is 0.374 in [1]; 1.3 in assay [6]; 0.214 in assay [7]; 0.129 with Torsin-1A (Homo sapiens) [8]; 0.168 with Torsin-1A (Homo sapiens) [9]; -1.2 in assay [10]. Moreover, in [12], the composite z-score was determined as 0.713. Further, the z-score is -1.35 (inactive) in [2]; 0.729 (inactive) in assay [3]; 0.204 (inactive) in assay [4]; 1.3 (inactive) in assay [5]; -2.44 (inactive) in assay [11]; 0.408 (inactive) in assay [13]. For the same molecule, the z-score is -0.248 (inactive) in assay [14]; 0.483 (inactive) in assay [15]; 0.323 (inactive) in assay [16]; -0.772 in [17]; -1.05 (inactive) in assay [18]; -2.56 (inactive) in assay [19]. This molecule gave a z-score in [20] of -1.43.

With `COC(=O)C[C@H]1O[C@]2(C(=O)N(C)c3ccccc32)[C@@H](C)[C@@H]1[Si](C)(C)c1ccccc1`, the composite z-score in [1] is 0.148; in [6], 1.02; in assay [7], -0.204; with Torsin-1A (Homo sapiens) [8] it was 0.262; in the assay with Torsin-1A (Homo sapiens) [9], 0.395; in assay [10], 1.65. The molecule further registered a composite z-score in [12] of 0.151. The z-score was -4.59 (inactive) in assay [2]; 0.115 (inactive) in [3]; -0.141 (inactive) in assay [4]; -0.477 (inactive) in assay [5]; -0.297 (inactive) in assay [11]; 1.48 (inactive) in assay [13]. Further, the z-score was 0.405 (inactive) in [14]; 1.1 (inactive) in assay [15]; 0.0591 (inactive) in assay [16]; 0.252 in [17]; 0.767 (inactive) in assay [18]; 0.176 (inactive) in [19]. The z-score in [20] is -1.11.

For `[N-]=[N+]=NCc1ccccc1C[C@@]1(C(=O)NCCN2CCOCC2)N=C(c2ccc(OCCCO)cc2)O[C@@H]1c1ccccc1`, the composite z-score in [1] was found to be 0.366; in assay [6], 1.11; in assay [7], 0.302; with Torsin-1A (Homo sapiens) [8] it was 0.271; in the assay with Torsin-1A (Homo sapiens) [9] it was 0.57; in assay [10] it was 0.34. In addition, the composite z-score in assay [12] was determined as 0.546. For the same molecule, the z-score in assay [2] was -3.38 (inactive); in [3], 0.505 (inactive); in [4] it was 2.72 (inactive); in [5], 0.847 (inactive); in assay [11], -1.58 (inactive); in [13] it was 25.3 (active). Besides, the z-score in assay [14] was 11.7 (active); in [15], 1.44 (inactive); in assay [16], 1.65 (inactive); in [17] it was -0.28; in [18], -1.48 (inactive); in assay [19], 0.731 (inactive). In [20], this molecule yielded a z-score of 1.27.

For the origin of these results see PubChem BioAssay.
